Bioassay records deposited in PubChem BioAssay by National Center for Advancing Translational Sciences (NCATS).
HP1b chromo inh – HTS for Inhibitors of HP1-beta Chromodomain Interactions with Methylated Histone Tails. AlphaScreen HP1-beta / biotin-H3K9me3 peptide binding. Potency, µM (highest dose often 114 µM), inactives show at the highest dose activity change, negative = inhibition, usual class: inhibitors. 390,000 tested, 0.56% active; further: potency means the concentration at half of the fitted maximal effect; nearly all actives have a fitted effect of over 70% in size
Target sequence (P83916 whole entry, looked up): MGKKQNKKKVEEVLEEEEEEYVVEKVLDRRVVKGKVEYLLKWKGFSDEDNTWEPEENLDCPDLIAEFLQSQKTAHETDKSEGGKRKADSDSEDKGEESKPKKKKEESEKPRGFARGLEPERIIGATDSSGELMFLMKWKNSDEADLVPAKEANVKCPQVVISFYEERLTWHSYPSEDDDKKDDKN
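HP1-beta protein (50 nM final) preincubated 30 min at room temperature with biotinylated H3(1-18)K9me3 peptide (50 nM) in PBS pH 7.4, 0.01% Tween-20, then compound added for 30 min. AlphaScreen streptavidin donor/nickel chelate acceptor beads (10 ug/mL final), 30 min dark, luminescence read.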
BAZ2B inh – qHTS Assay for Inhibitors of BAZ2B; Bromodomain adjacent to zinc finger domain protein 2B (Homo sapiens), Q9UIF8; AlphaScreen BAZ2B-H3K14Ac peptide displacement; Potency, µM (titrated, usually from 114 µM), for inactives: at the highest dose activity change, negative = inhibition, actives largely listed as inhibitors; 360,000 tested, 4.4% active; further: potency means the concentration at half of the fitted maximal effect; on the % scale 0 is the no-effect control and ±100 the full control effect; nearly all actives have a fitted effect of over 60% in size
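Complex of BAZ2B and biotin-H3K14Ac (50 nM apiece) forms over 30 min at RT, then faces library compounds up to 110 uM for another 30 min; AlphaScreen beads added, 20 min dark incubation, luminescence read.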
Six1-Eya2 blk – qHTS Assay for Inhibitors of the Six1/Eya2 Interaction | Homeobox protein SIX1 (Homo sapiens) + Protein phosphatase EYA2 (Homo sapiens), … | AlphaScreen GST-Six1/His-Eya2 binding, biochemical; hits give low values | activity change, % (test concentration not listed) | 360,000 tested, 0.56% active | AID 651725, 2012; in the data active means activity change below about -65%; inconclusive means mostly about -30% to -63%; further: on the % scale 0 is the no-effect control and ±100 the full control effect
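Compounds are tested against tagged Six1 and Eya2 proteins bridged by glutathione donor and nickel acceptor beads; after a one-hour incubation at 37 °C without light, AlphaScreen emission is recorded.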
JMJD2A Tudor – qHTS Assay for Inhibitors of JMJD2A-Tudor Domain. AlphaScreen JMJD2A-Tudor / H3K4me3 peptide binding. Potency, µM (doses to about 114 µM), without a hit: top-dose activity change, negative = inhibition, most hits filed as inhibitors. 390,000 tested, 4.4% active. AID 504339, 2011; further: potency means the concentration at half of the fitted maximal effect; on the % scale 0 is the no-effect control and ±100 the full control effect; nearly all actives have a fitted effect of over 50% in size
CtBP-E1A inh – qHTS Assay for Inhibitors of the CtBP/E1A Interaction. CtBP / adenovirus E1A interaction (AlphaScreen). AlphaScreen GST-E1A/His-CtBP binding, 1536-well; hits give low values. activity change, % (test concentration not listed). 340,000 tested, 0.49% active; in the data active means activity change below about -65%; inconclusive means mostly about -30% to -63%; further: on the % scale 0 is the no-effect control and ±100 the full control effect
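Steps: dispense buffer (Tris pH 8.0, NaCl 300 mM, TCEP 1 mM, BSA, Tween 20); add 5X protein mix (GST-E1A, His-CtBP, 125 nM each); pin 23 nL compound; 2 h at 37 °C, dark; add 5X beads (50 ug/mL); 1 h; read.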
G9a block – qHTS Assay for Inhibitors of Histone Lysine Methyltransferase G9a; G9a H3K9 monomethylation, AlphaScreen, 2 h; Potency, µM (series often up to 102 µM), without a hit: at the top dose activity, negative = inhibition, usual class: inhibitors; 350,000 tested, 8.8% active; AID 504332, 2011; further: potency means the concentration at half of the fitted maximal effect; on the % scale 0 is the no-effect control and ±100 the full control effect; nearly all actives have a fitted effect of over 75% in size
Target sequence (Q96KQ7 913-1193 limits assumed): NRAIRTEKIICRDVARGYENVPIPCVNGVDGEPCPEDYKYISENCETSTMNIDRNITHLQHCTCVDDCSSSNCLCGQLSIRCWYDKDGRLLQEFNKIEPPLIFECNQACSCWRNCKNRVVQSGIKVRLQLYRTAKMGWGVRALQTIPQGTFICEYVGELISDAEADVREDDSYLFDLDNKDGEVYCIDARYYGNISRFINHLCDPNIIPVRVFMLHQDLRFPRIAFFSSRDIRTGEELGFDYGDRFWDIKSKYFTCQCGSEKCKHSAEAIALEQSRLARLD
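G9a (20 nM) preincubated 15 min RT with compounds, then 500 nM biotinylated H3K9 peptide and 20 uM SAM added; 2 h RT reaction. Monomethyl-H3K9 product detected by AlphaScreen with anti-H3K9me1 antibody, streptavidin donor and anti-rabbit IgG acceptor beads.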
The depositor's hits bear a star; u = inconclusive; x = not tested or not shown; [ ] = dose if it differs, or a comment. Compounds with a hit are over-represented: about 10% of the library has one in this group of screens. Unless noted, the call rests on the fitted dose curve; in most records, active means well fitted inhibition curve with a large enough effect; inconclusive means small, poorly fitted or top-dose-only effect; inactive means no such curve, though single readings can be large or run the other way.

SMILES	HP1b chromo inh	BAZ2B inh	Six1-Eya2 blk	JMJD2A Tudor	CtBP-E1A inh	G9a block
O=C(NCCc1ccccc1)C1CCC(=O)N1C1CCCC1 (centres undefined)	21%	8%	4	-3%	6	-10%
O=C(Nc1ccc(-c2nc3cc(NC(=O)c4cccs4)ccc3o2)cc1)c1cccs1	21%	19%	1	-4%	6	-14%[0.0925 µM]
O=C(O)CCCN1C(=O)/C(=C/c2ccc(-c3nc4ccccc4s3)o2)SC1=S	16µM*	10µM*	u	10µM*	-22	u
O=C1C2C3CCC(C3)C2C(=O)N1Cc1ccco1 (centres undefined)	43%	-16%	5	-10%	10	-3%[59 µM]
Cc1ccccc1Nc1nc(-c2sc(NC(=O)c3cccc(Cl)c3)nc2C)cs1	x	89µM*	x	x	x	22µM*
CCOc1ccc(-c2cn3c(n2)sc2cc(C(=O)NCCCc4ccccc4)ccc23)cc1	39%	-16%	x	4%	x	22µM*
CCCOc1ccc(C(=O)NNC(=S)NC(=O)c2ccco2)cc1	u	-12%	-12	-31%	-11	40µM*
COc1ccc(N2CCN(C(=O)CN3CCN(C(c4ccccc4)c4ccccc4)CC3)CC2)cc1	-73%	50µM*	u	25µM*	u	u
Cc1ccc(NC(=O)C2=C(O)c3sccc3N(C)S2(=O)=O)cc1	17%	1%	4	u	2	-9%[12.7 µM]
Cn1c(SCc2cccc([N+](=O)[O-])c2)nc2c(c1=O)SCC2	-15%	71µM*	-25	56µM*	u	u
Nc1ccc2cc3ccc(N)cc3nc2c1	x	x	x	x	x	28µM*
COc1ccc(Cn2cc(S(=O)(=O)c3ccc(Cl)cc3)c(=O)c3cc4c(cc32)OCO4)cc1	21%	-6%	x	-17%	x	-10%[59 µM]
COc1ccccc1CNc1ccnc(-c2ccccc2OC)n1	x	x	x	x	x	-5%[0.501 µM]
O=C(Cn1c(=O)nc(-c2ccccc2)c2ccccc21)N1CCN(c2ccc(F)cc2)CC1	43%	2%	x	4%	x	12%[12.7 µM]
COc1cc(/C=C/C(=O)O)cc(S(=O)(=O)N2CCc3ccccc3C2)c1OC	32%	-36%	-4	-5%	2	89µM*
COc1ccc(N2CCN(c3oc(/C=C/c4cc(OC)c(OC)c(OC)c4)nc3C#N)CC2)cc1	-9%	u	x	u	x	u
CN(C)CCNC(=O)c1ccc2c(c1)NC(=O)c1ccccc1S2	10%	-8%	2	-10%	x	45µM*
COc1ccc(NC(=O)Cn2c(=O)n(CCC(=O)NCCc3ccc(OC)c(OC)c3)c(=O)c3ccccc32)cc1Cl	30%	2%	x	4%	x	5%[59 µM]
COc1ccc(CCNC(=O)c2c(C)oc3ncn(CC(C)C)c(=O)c23)c(OC)c1	24%	3%[57.1 µM]	x	-15%	x	-6%[59 µM]
CC1CCN(CCCCOc2ccccc2[N+](=O)[O-])CC1	u	u	25	4.5µM*	48	u
CCOC(=O)C(=O)N1CCN(c2nc(-c3ccc(Cl)cc3)cs2)CC1	u	u	-14	-22%	-12	40µM*
Cc1cc(Nc2ccc(N(C)C)cc2)n2ncnc2n1	11%	-8%	0	-15%	-4	45µM*
CCCCNC(=O)c1nn(-c2ccc(C)cc2)c(=O)n(C)c1=O	13%[57 µM]	-3%	x	-18%	x	-4%[59 µM]
